According to PubChem BioAssay AID1347165 (National Center for Advancing Translational Sciences (NCATS), 2019):
About 5,700 (2.6%) of roughly 220,000 compounds were called active. Another 18% or so got no clear call; they are omitted. Only a selection was taken, and actives are over-represented in it overall. Values without a mark were called inactive. Calls follow the shape of the dose curve; as a rule, active = well fitted inhibition curve with a large enough effect; inconclusive = small, poorly fitted or top-dose-only effect; inactive = no such curve, though single readings can be large or run the other way.
Also: nearly all actives have a fitted effect of over 70% in size.
For activity change, negative = inhibition in this document: 0% is about no effect.
Potency is read from the fitted curve at half-maximal effect.

The molecules below were run against Lysine-specific demethylase 5B (Homo sapiens) (UniProt Q9UGL1) (assay: Primary screen for KDM5B Histone Demethylases FDH-coupled qHTS). Conditions: FDH-coupled NADH fluorescence (FDH is formaldehyde dehydrogenase); series mostly up to 57.7 µM; activity change, negative = inhibition: at the top concentration.
Chain of Lysine-specific demethylase 5B (Homo sapiens) (Q9UGL1 whole entry, looked up): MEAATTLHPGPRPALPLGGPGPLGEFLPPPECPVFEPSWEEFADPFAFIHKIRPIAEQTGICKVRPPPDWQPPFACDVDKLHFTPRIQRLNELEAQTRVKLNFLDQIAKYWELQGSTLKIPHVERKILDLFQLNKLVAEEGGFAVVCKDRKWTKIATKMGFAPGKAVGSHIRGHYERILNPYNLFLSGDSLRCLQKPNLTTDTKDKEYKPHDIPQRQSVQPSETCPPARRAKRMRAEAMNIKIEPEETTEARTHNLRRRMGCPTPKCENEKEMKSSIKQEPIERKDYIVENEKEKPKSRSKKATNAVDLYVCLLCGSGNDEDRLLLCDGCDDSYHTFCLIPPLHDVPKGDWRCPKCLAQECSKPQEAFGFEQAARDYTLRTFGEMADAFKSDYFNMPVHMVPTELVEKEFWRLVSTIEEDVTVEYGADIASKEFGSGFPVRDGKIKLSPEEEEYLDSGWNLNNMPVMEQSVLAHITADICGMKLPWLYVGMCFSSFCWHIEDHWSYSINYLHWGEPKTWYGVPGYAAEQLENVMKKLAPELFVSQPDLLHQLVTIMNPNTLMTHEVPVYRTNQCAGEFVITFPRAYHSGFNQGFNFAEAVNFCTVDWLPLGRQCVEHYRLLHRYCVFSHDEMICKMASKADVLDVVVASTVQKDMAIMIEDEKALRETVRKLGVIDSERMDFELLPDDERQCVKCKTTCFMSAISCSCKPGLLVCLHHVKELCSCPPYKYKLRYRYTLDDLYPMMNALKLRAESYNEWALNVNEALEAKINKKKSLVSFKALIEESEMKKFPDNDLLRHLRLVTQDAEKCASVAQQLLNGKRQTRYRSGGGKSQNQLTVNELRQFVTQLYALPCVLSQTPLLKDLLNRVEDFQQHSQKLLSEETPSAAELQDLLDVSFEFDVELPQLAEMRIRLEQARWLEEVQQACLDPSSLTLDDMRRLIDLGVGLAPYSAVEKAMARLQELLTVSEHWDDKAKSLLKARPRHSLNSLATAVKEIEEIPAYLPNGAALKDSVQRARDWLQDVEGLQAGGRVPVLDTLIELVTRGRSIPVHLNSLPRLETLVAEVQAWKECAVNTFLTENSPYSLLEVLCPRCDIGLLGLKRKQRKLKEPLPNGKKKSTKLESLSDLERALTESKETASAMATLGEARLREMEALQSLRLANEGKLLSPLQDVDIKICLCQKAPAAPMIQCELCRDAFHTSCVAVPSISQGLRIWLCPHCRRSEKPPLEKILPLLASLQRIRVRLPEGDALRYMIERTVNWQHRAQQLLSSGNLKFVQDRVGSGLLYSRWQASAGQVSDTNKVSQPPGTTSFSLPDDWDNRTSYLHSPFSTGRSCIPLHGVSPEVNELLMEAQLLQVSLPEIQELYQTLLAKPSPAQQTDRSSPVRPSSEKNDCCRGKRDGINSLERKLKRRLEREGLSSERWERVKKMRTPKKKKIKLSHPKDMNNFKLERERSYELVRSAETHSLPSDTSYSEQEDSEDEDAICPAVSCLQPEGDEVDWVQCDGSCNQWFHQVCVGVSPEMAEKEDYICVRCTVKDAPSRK
Text: Assay Submitter (PI): Qin Yan, Ph.D. (Yale University) and Xiaodong Cheng, Ph.D. (MD Anderson) This project was funded as part of the NCI NEXT Program and Chemical Biology Consortium (CBC) The histone demethylases, KDM5A and KDM5B catalyze the demethylation of lysine 4 on histone H3 (H3K4me3/2). They are overexpressed in a variety of cancers and have been implicated in cancer cell growth, metastasis, drug resistance, and tumor growth. KDM5A is amplified and overexpressed in breast and gastric cancer; and is translocated in leukemia. While KDM5B is highly expressed in human mammary tumors and breast cancer cell lines, but not in normal adult breast tissue. Moreover, knockdown of KDM5B leads to upregulation of tumor suppressor genes, including BRCA1. The goal of this project is to employ qHTS to identify selective small molecule inhibitors of KDM5A/B demethylase activity to better understand the role of KDM5 in cancer and to develop novel therapies. We employed an FDH-coupled assay previously reported by Sakurai et al. to monitor in vitro KDM5 demethylase activity. Compounds showing dose response inhibition are re-acquired, validated, and tested for non-specific interference with the formaldehyde dehydrogenase (FDH) counterscreen. True inhibitors are validated using an AlphaLisa secondary screen, which employs an H3K4(me2-1)-specific antibody to monitor demethylation of a biotin-tagged H3K4(me3) peptide substrate. Inhibitors are profiled against KDM4A and KDM6A AlphaLisa counterscreens to determine level of demethylase specificity; and against the TruHits counterscreen to eliminate non-specific inhibitory activity on the AlphaLISA detection method. Selective inhibitors identified from the primary and secondary screening are tested in cells using immunofluorescence to monitor global H3K4 tri-methylation as a measure of KDM5A/B inhibition. Early Translation Branch (ETB) National Center for Advancing Translational Sciences (NCATS), Rockville, MD National Institute of Health (NIH), Bethesda, Maryland [1] Sakurai, M et al. A miniaturized screen for inhibitors of Jumonji histone demethylases. Mol Biosyst. 2010 Feb;6(2):357-64. doi: 10.1039/b912993f. Epub 2009 Oct 8.
Materials: 1536-well Black, solid bottom, medium binding assay plate is purchased from Greiner Bio-one. The enzymes (KDM5B) and substrate (H3K4me3/2) are provided by the principal investigators. The buffer for this assay is composed of 50mM HEPES at pH 7.5 with 0.01% Tween-20. FDH coupled Demethylase qHTS protocol: Three microliter enzyme mix (buffer + 200nM KDM5BDeltaAP final concentration) is dispensed into the assay plate using the BioRAPTR Flying Reagent Dispenser (FRD; […]). Compound (at various final concentration) and control solution is pin transferred to the assay plate using the Kalypsys 1536-pin tool apparatus. The assay plate is incubated for 10 min at room temperature followed by addition of 1uL substrate mix (buffer + 100uM ascorbic acid, 50uM ferrous ammonium sulfate, 12.5uM H3K4Me3, 25uM a-ketoglutarate, 0.25 mM NAD+, 0.25 U/mL formaldehyde dehydrogenase using the FRD yielding a total reaction volume of 4 uL. Initial fluorescence (Read1) is detected using the PerkinElmer ViewLux plate reader equipped with 340 nm excitation and 450 nm emission filters. The final fluorescence (Read2) signal is obtained after 30 min of room temperature incubation. Delta RFU is calculated (Read2 - Read1) and is used to generated dose response curves.
In the case of `O=C(NC1CCCCC1)N1CCCCCC1c1nc(-c2cccnc2)no1` (stereo not drawn), the “activity change, negative = inhibition” value is reported as -5.27%.
In the case of `C=CCNC(=O)c1cn2c(n1)CN([S+](C)(=O)[O-])CC2`, the “activity change, negative = inhibition” value is reported as 9.43% [at 149 µM].
For `O=C(CCc1cccs1)N(CC1CCOC1)C1CC1` (stereo not drawn), the “activity change, negative = inhibition” value was 16.4%.
For `COc1ccc(OC)c(NC(=O)c2cc3n(n2)CC(c2ccc(Cl)cc2)OC3)c1` (stereo not drawn), the Potency was 25.1 µM (active).
In the case of `COc1ccc(CN[C@@H]2CCC[C@@H](C(=O)NCc3cc(C)on3)CC(=O)N(C)C2)cn1`, the “activity change, negative = inhibition” value is reported as -11.1% [at 86.2 µM].
With `CN(C(=O)Cn1c(=O)n(C)c(=O)c2sccc21)c1ccccc1` the “activity change, negative = inhibition” value was -13.8%.
With `COc1ccccc1C(=O)N1CCCN(c2nnc3ccccn23)CC1` the Potency was 31.6 µM (active).
With `Cc1cccc(-n2nc(-c3c(C)nc4scc(CC(=O)NCc5ccco5)n4c3=O)cc2C)c1C` the Potency was 31.6 µM (active).
In the case of `O=C(Nc1c(-c2ccc(F)cc2)nc2ccccn12)c1cccc(F)c1`, the “activity change, negative = inhibition” value is reported as -19.1%.
In the case of `COc1ccc(Nc2cc(C(=O)N3CCOCC3)c3ccccc3n2)cc1`, the “activity change, negative = inhibition” value is reported as -11.2%.
In the case of `CCOc1ccc(C(=O)Nc2ccc3oc(C)nc3c2)cc1OCC`, the “activity change, negative = inhibition” value is reported as -8.51%.
With `CCOc1ccccc1NC(=O)NC1CCCCCCC1` the “activity change, negative = inhibition” value was 25.5%.
`COc1ccc(OC2CCN(C(C)=O)CC2)c(C(=O)NCCc2ccccc2OC)c1` was tested, and the Potency was 25.1 µM (active).
For `Brc1ccc(/C=N/N=C/c2ccc(Br)s2)s1`, the “activity change, negative = inhibition” value was -4.1%.
In the case of `Cc1ccc(F)cc1S(=O)(=O)N1CCC(c2nc3ccccc3s2)CC1`, the “activity change, negative = inhibition” value is reported as 2.62%.
`O=C(CCn1cccn1)N[C@@H]1CN(Cc2ccccc2)C[C@H]1CO` was tested, and the “activity change, negative = inhibition” value was 14.5%.
With `O=C(CN1CCN(c2ccccc2)CC1)Nc1ccc(F)cc1` the “activity change, negative = inhibition” value was 9.95%.
In the case of `Cn1c(=O)[nH]c(=O)c2c1nc(N1CCN(Cc3ccccc3Cl)CC1)n2Cc1ccc(F)cc1`, the “activity change, negative = inhibition” value is reported as 5.2%.
With `COc1ccc(NC(=O)c2cnc3ccccc3n2)c(OC)c1` the “activity change, negative = inhibition” value was -11.9%.
In the case of `COc1ccc(S(=O)(=O)NCCc2noc(-c3ccncc3)n2)cc1`, the “activity change, negative = inhibition” value is reported as 13.7%.
In the case of `Cn1cc(CC(=O)N2CCCc3ncc(C(=O)N4CCCC[C@@H]4c4ccccc4)cc32)c2ccccc21`, the “activity change, negative = inhibition” value is reported as -17.3%.
With `COc1ccc(-c2ccc3nnc(CNC(=O)C(C)Oc4ccc(Cl)cc4)n3n2)cc1` (stereo not drawn) the Potency was 28.2 µM (active).
With `CCOc1ccccc1C(=O)N1CCC(Oc2ncccc2C(=O)N(C)C)C1` (stereo not drawn) the “activity change, negative = inhibition” value was -1.4%.
With `CCCn1nc(C(=O)NCc2cccc(OC)c2)c2ccccc2c1=O` the “activity change, negative = inhibition” value was 16.7%.
With `Cc1cc(C)c(OCC(=O)Nc2ccc(NC(=O)c3ccco3)cc2)c(Br)c1` the “activity change, negative = inhibition” value was -5.67%.
With `Cc1ccc(NC(=O)Cn2cccc2-c2nc(-c3ccc4c(c3)OCO4)no2)cc1Cl` the “activity change, negative = inhibition” value was 3.09%.
For `COCCn1c(-c2cccc(OC)c2)cnc1NC(=O)NCCc1ccccc1`, the “activity change, negative = inhibition” value was -4.88%.
For `CC(C)NC(=O)CN(C)CC(O)COc1ccc(Cl)cc1` (stereo not drawn), the “activity change, negative = inhibition” value was -11.6%.
In the case of `Cc1cc(C(=O)N2CCC3(CC2)CC(C(=O)N2CCOCC2)N(C)C3)nn1C` (stereo not drawn), the “activity change, negative = inhibition” value is reported as 9.57%.
`COc1cccc(CC(=O)NC2CCN(c3cn[nH]c(=O)c3)CC2)c1` was tested, and the “activity change, negative = inhibition” value was -1.04%.
In the case of `COc1ccc2c(COC(=O)c3cc4ccccc4cc3O)cc(=O)oc2c1`, the “activity change, negative = inhibition” value is reported as -21.8%.
In the case of `CCCN1C(=O)NC(CC(=O)N2CCC(O)(c3ccc(C)cn3)CC2)C1=O` (stereo not drawn), the “activity change, negative = inhibition” value is reported as -7.99%.
`O=[N+]([O-])c1ccc(/C=N/OCc2cc(F)cc3cccnc23)cc1` was tested, and the “activity change, negative = inhibition” value was 16.7%.
